TEAD-YAP block – TEAD-YAP interaction inhibition. inhibition, % at 9.12 µM. HEK-TIYL cells, TEAD-Gal4/YAP UAS-luciferase luminescence. hit rate 1.4% among 640,000; in the data active = inhibition above about 32%
MITF inh – blocks human microphthalmia-associated transcription factor | inhibition, % at 2.6 µM | O75030 | hit rate 0.91% among 650,000 | AID 1259374 | AlphaScreen MITF homodimerization, bead proximity signal; in the data active = inhibition above about 50%
GPR151 ag – activates the human receptor GPR151. AID 1508602. activation, % at 11.2 µM. PathHunter beta-arrestin GPR151 cells, luminescence. hit rate 1% among 650,000. Q8TDV0; in the data active = activation above about 4.9%
FBW7 act – human FBW7 E3 ligase activation, primary screen | AlphaScreen FBW7–phospho-cyclin E peptide binding, activator screen | normalized activity (activation), % at 26.1 µM | hit rate 0.13% among 650,000 | AID 1259310; in the data active = normalized activity above about 1.9%;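 also: purified mutant Fbw7 with reduced substrate affinity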
GPR151 confirm – human GPR151 activation, confirmation screen. GPR151 PathHunter beta-arrestin cells, luminescence, 90 min; % of EA-reagent control over plate median. activation, % at 11.2 µM. 6,700 tested, under 10 active. AID 1508609. shares compounds with GPR151 ag;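 active = mean percent activation across replicates above the confirmation screen cutoff of 4.91%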
GPR119 counter – GPR119 activation, counter-screen for GPR151 activators; shares compounds with GPR151 ag; hit rate 0.3% among 6,700; GPR119 PathHunter beta-arrestin cells, luminescence, 90 min; 0 = compound-well median, 100 = enzyme-acceptor control; activation, % at 11.2 µM; AID 1508611;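 active = mean percent activation in the counterscreen above 29.09%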;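 also: counterscreen on off-target GPR119 to flag nonselective hits from the GPR151 activator screen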
Target sequence (Q8TDV5 whole entry, looked up): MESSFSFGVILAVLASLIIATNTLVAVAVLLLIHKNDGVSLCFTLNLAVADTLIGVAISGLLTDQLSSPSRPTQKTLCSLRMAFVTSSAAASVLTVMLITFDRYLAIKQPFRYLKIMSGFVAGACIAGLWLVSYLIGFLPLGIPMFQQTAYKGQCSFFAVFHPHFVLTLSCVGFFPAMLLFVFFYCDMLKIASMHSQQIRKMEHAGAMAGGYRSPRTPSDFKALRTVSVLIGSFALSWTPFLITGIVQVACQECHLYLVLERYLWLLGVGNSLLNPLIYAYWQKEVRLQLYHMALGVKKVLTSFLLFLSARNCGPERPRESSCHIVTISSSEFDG
Large screens that a line does not name were inactive (follow-up assays come after a bar, where shown); ! = not confirmed by another sample. A selection: hits, their analogues and other compounds. The true share with any hit is near 3.5%.

COC(=O)c1ccccc1NC(=O)c1cccc(C)c1	none
Cc1ccc(S(=O)(=O)c2nc(NCCN(C)C)sc2Cl)cc1	GPR151 ag 5.2 | GPR151 confirm inactive | GPR119 counter inactive
O=C1N[C@@H](Cc2c[nH]c3ccccc23)C(=O)N2CCN(C(=O)c3ccc(F)cc3)C[C@H]12	GPR151 ag 6.4 | GPR151 confirm inactive | GPR119 counter inactive
Cn1ncc(C(C#N)c2nc3ccccc3s2)c(Cl)c1=O (configuration not stated)	none
Brc1cccc(Nc2nc(-c3ccccn3)cs2)c1	GPR151 ag 22 | GPR151 confirm inactive | GPR119 counter inactive
C=CCN1C(=O)/C(=C\c2ccc(C(=O)O)cc2)S/C1=N/c1nnc(CC)s1	none
O=C(COC(=O)C1CC(=O)N(c2cccc(Cl)c2)C1)c1ccc(Br)cc1 (configuration not stated)	none
C=CCOc1ccc(CNCCO)cc1OCC	GPR151 ag 7.6 | GPR151 confirm inactive | GPR119 counter inactive
CCOC(=O)c1ccc2cc3c(cc2c1O)OCCO3	none
O=C(COc1ccccc1Cl)N/N=C\C=N/NC(=O)COc1ccccc1Cl	GPR151 ag 11.6 | GPR151 confirm inactive | GPR119 counter inactive
CCCOc1ccc2oc(=O)c3c(c2c1)CCCN3C(=O)CN1CCCC1	GPR151 ag 5.4 | GPR151 confirm inactive | GPR119 counter inactive
O=C(COc1ccc(Br)cc1Cl)NC1CCCC1	none
CN(CCc1ccccn1)Cc1cccc(Br)c1	none
COc1ccc(COC(=O)c2nc3nccc(C)n3n2)cc1F	none
O=C(COc1ccc(C(=O)N2CCN(c3ccccc3Cl)CC2)cc1)C1CC1	none
NC(=O)c1cc(F)ccc1Nc1ccnc(Nc2ccc(N3CCOCC3)cc2)c1	none
CCc1cccc(OCC(=O)Nc2ccccc2C(N)=O)c1	GPR151 ag 10 | GPR151 confirm inactive | GPR119 counter inactive
CC1=NN(c2ccc(Cl)cc2)C(=O)/C1=C\c1ccc([N+](=O)[O-])o1	none
O=C(Nc1ccc(-c2nc3ccccc3o2)cc1)c1cc(I)ccc1Cl	GPR151 ag 7.4 | GPR151 confirm inactive | GPR119 counter inactive
COc1ccc(CNS(=O)(=O)c2cc(C(=O)Nc3ccc(Oc4ccccc4)cc3)ccc2F)cc1	none
CC1=NN(c2ccc(Cl)cc2)C(=O)/C1=C/c1ccc2c(c1)OCO2	none
O=C(Nc1ccc([N+](=O)[O-])cc1Cl)c1cnn2cc(Br)cnc12	GPR151 ag 7.2 | GPR151 confirm inactive | GPR119 counter inactive
CCOC(=O)C1=C(c2ccccc2)N=c2s/c(=C\c3cccc(O)c3)c(=O)n2C1c1cc(C(C)C)c(OC)cc1C (configuration not stated)	none
O=C1CN(S(=O)(=O)c2ccc(Br)cc2)c2ccccc2N1	none
CC(C)c1ccc(NC(=O)CN(c2ccc(Br)cc2)S(C)(=O)=O)cc1	none
Cc1ccc(N(C(C)C(=O)NC2CCCCCC2)S(C)(=O)=O)cc1C (configuration not stated)	none
Cc1cc(C)n2c(SCC(=O)NC(=O)NC(C)(C)C)nnc2n1	GPR151 ag 5.5 | GPR151 confirm inactive | GPR119 counter inactive
Nn1c(SCc2cc(=O)n3c(n2)sc2ccccc23)nnc1C1CC1	none
COc1ccc(C(O)c2nccn2C)cc1OC (configuration not stated)	none
C/C=C/C(=O)N(CC)c1ccccc1C	GPR151 ag 6.1! | GPR151 confirm inactive | GPR119 counter inactive
O=C(O)CCC(=O)Nc1cccc(-c2nnc(-c3ccccc3)o2)c1	GPR151 ag 5.0 | GPR151 confirm inactive | GPR119 counter inactive
NC(COP(=O)(O)O)C(=O)O (configuration not stated)	GPR151 ag 5.5 | GPR151 confirm inactive | GPR119 counter inactive
CCOC(=O)CSc1ccc(C(=O)N(CC)CC)cc1[N+](=O)[O-]	GPR151 ag 6.8 | GPR151 confirm inactive | GPR119 counter inactive
Oc1ccc(N=Cc2sc3ccccc3c2O)cc1	none
CCNC(=O)N1CCN(Cc2ccccc2)CC1C(=O)NCc1ccccc1 (configuration not stated)	none
N#CCC(=O)NCCOc1ccccc1	GPR151 ag 8.6 | GPR151 confirm inactive | GPR119 counter inactive
COc1ccc(C(NC(=O)Cc2ccccc2)NC(=O)Cc2ccccc2)cc1	none
CC[n+]1c(/C=C2\Sc3ccc(-c4ccccc4)cc3N2CCO)ccc2ccccc21	TEAD-YAP block 90.7, GPR151 ag 22.4 | GPR151 confirm inactive | GPR119 counter inactive
CCCCN(CC)S(=O)(=O)c1ccc(C(=O)Nc2ccc3c4c(cccc24)C(=O)N3CC)cc1	GPR151 ag 9.7 | GPR151 confirm inactive | GPR119 counter inactive
O=C(NCCc1c[nH]c2ccccc12)C(c1ccccc1)N1Cc2ccccc2C1=O (configuration not stated)	GPR151 ag 5.2 | GPR151 confirm inactive | GPR119 counter inactive
CN(C)C(C(=O)NC1CCCC1)c1ccc(Cl)cc1 (configuration not stated)	GPR151 ag 6.0 | GPR151 confirm inactive | GPR119 counter inactive
Cc1ccc(NC(=O)Cn2nnc(-c3ccccc3NC(=O)c3ccco3)n2)cc1	none
COc1cccc(N2CC(NC(=O)N3CCN(c4ccc([N+](=O)[O-])cc4)CC3)CC2=O)c1 (configuration not stated)	GPR151 ag 12 | GPR151 confirm inactive | GPR119 counter inactive
COc1cc(OC)c(C(=O)OCC#N)cc1OC	GPR151 ag 5.7 | GPR151 confirm inactive | GPR119 counter inactive
CCOCCCNCc1ccccc1F	GPR151 ag 5.2 | GPR151 confirm inactive | GPR119 counter inactive
CCc1ccccc1N(CC(=O)Nc1ccccc1Cl)S(C)(=O)=O	GPR151 ag 14 | GPR151 confirm inactive | GPR119 counter inactive
Cc1nccn1CCN(C)C(=O)Cn1nnnc1CN(C)C(C)C	none
O=C(c1c(F)cccc1F)N1CCN(S(=O)(=O)c2ccc(Br)cc2)CC1	GPR151 ag 6.1 | GPR151 confirm inactive | GPR119 counter inactive
CC(=O)Nc1ccc(C2OC3=C(C(=O)CC(C)(C)C3)C(N)=C2C#N)cc1 (configuration not stated)	GPR151 ag 5.6 | GPR151 confirm inactive | GPR119 counter inactive
